This note sets out measurements from PubChem BioAssay.

“And” between values parts separate entries of the source, which are not always exact repeats. Equal values may be shown once. Records with an inconclusive call do not appear. The source made the active and inactive calls. Unless noted, how the calls were made is not given here.

A word on the inhibition: it is the drop in the measured response relative to a control, in per cent. A word on the remaining activity: it is the signal under treatment as a percentage of the control signal.

Assay [1] can be described thus: signal quenchers or enhancers, Cy5 substrate/SSB – biochemical, NIH Clinical Collection, E. coli SSB, artefact control for HCV NS3 helicase inhibitor project (AID 743268). Particulars: Cy5-oligo bound E. coli SSB, fluorescence interference.
Assay [2] has as its system Hepatitis C virus NS3 helicase. In words: blockers of NS3h binding to DNA – biochemical, fluorescence polarization, NIH Clinical Collection, primary screen (AID 743270). Conditions: NS3 helicase binding to Cy5-dT15 DNA, stronger effect = higher value, concentration not given here. On the technique in general: Polarisation of emitted light reports the rotation of a fluorescent probe.

The target of assay [3] is Single-stranded DNA-binding protein (Escherichia coli (strain K12)) (UniProt P0AGE0). The experiment in a line: SSB-ssDNA binding inhibitors – biochemical, fluorescence polarization, NIH Clinical Collection, counter-screen for HCV NS3 helicase inhibitor project (AID 743271; in the data active means inhibition above about 28%). Conditions: E. coli SSB-DNA binding, stronger effect = higher value, concentration not given here.
Assay [4] is described as follows: compounds distorting NS3 helicase fluorescence signal – biochemical, NIH Clinical Collection, artefact control for HCV NS3 helicase inhibitor project (AID 743272).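 Further: HCV NS3 helicase with a Cy5 labelled single stranded DNA probe.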 Conditions: fluorescence interference counterscreen, HCV NS3 helicase assay; stronger effect = lower value. (Counterscreens check selectivity or assay interference.)
Assay [5] can be described thus: viability loss in pontine glioma line – cell-based, SU-DIPG-XVII, MIPE5.0, CellTiter-Glo, qHTS, dose response (AID 1347060; cut-off not given, nearly all actives have AC50 up to about 26 µM). Conditions: CellTiter-Glo ATP luminescence.
Assay [6] in a line: viability loss in pontine glioma line – cell-based, SU-DIPG-XIII, MIPE4.0, CellTiter-Glo, qHTS, dose response (AID 1347061; cut-off not given, nearly all actives have AC50 up to about 37 µM;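 further: cells exposed to compound for 48 hours before readout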). Conditions: CellTiter-Glo ATP luminescence. On the technique in general: Cellular ATP, detected with luciferase, serves as a proxy for viable cell number.
Assay [7] can be described thus: viability loss in pontine glioma line – cell-based, JHH-DIPG-1, MIPE4.0, CellTiter-Glo, qHTS, dose response (AID 1347062; cut-off not given, nearly all actives have AC50 up to about 27 µM). Particulars: JHH-DIPG-1 viability, CellTiter-Glo ATP luminescence.
Assay [8] in a line: growth inhibition of DIPG cells – cell-based, MIPE4.0 library, CellTiter-Glo luminescence, qHTS (AID 1347066; cut-off not given, nearly all actives have AC50 up to about 30 µM;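 further: cells exposed to compound for 48 hours before readout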). Conditions: SU-DIPG-VI viability, CellTiter-Glo ATP luminescence.
Assay [9] can be described thus: JHH-DIPG-1 glioma cell viability, MIPE5.0 library, CellTiter-Glo luminescence, qHTS (AID 1347067; cut-off not given, nearly all actives have AC50 up to about 26 µM;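 further: cells exposed to compound for 48 hours before readout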). Particulars: JHH-DIPG-1 glioma viability, CellTiter-Glo ATP luminescence.
Assay [10] concerns F380Y/beta1. The experiment in a line: BK channel mutant inhibitors and activators – cell-based, U2OS BacMam, thallium flux, beta subunits, selectivity assay, profiling panel (AID 1259406;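 active means thallium flux through the channel raised or lowered by more than 3 SD from vehicle-only wells, actives on both sides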;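 further: initial slope of Thallos dye fluorescence rise after thallium is added; log ratio against the mean of 0.3% DMSO vehicle wells on the same plate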). Particulars: U2OS BacMam BK variants, at 30 µM.
Assay [11] has as its system F380Y/beta4. The assay is described as above. Conditions: U2OS BacMam BK variants, at 30 µM.
The test system of assay [12] is R275C/beta4. Described as above. Particulars: U2OS BacMam BK variants, at 30 µM.
Assay [13] is described as follows: viability loss in pontine glioma line – cell-based, SU-DIPG-IV, MIPE4.0, CellTiter-Glo, qHTS, dose response (AID 1347063; cut-off not given, nearly all actives have AC50 up to about 30 µM;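 further: compound exposure lasted 48 hours before the viability readout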). Conditions: CellTiter-Glo ATP luminescence.
Assay [14] in a line: growth inhibition of DIPG cells – cell-based, MIPE5.0 library, qHTS (AID 1347068; cut-off not given, nearly all actives have IC50 up to about 30 µM). Conditions: SU-DIPG-XXV viability.
Assay [15] relates to Neuropilin-2 / VEGF-C interaction (human). The experiment in a line: small molecules blocking Neuropilin-2/VEGF-C interaction – biochemical, microplate binding format, z-score (AID 743281). Conditions: microplate NRP2/VEGF-C binding assay; stronger effect = lower value.
The subject of assay [16] is Aerobactin synthetase IucA (Klebsiella pneumoniae). The experiment in a line: inhibition of K. pneumoniae IucA enzyme – biochemical, Tocris library, absorbance (AID 1345561).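 Further: 100% = enzyme without compound and 0% = no enzyme.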 Conditions: purified IucA enzyme assay, absorbance (OD) read-out; stronger effect = lower value;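 tested at 8 µM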.
Assay [17] in a line: growth inhibition, single agent or in combination, cell-based, chromothripsis tumors, cisplatin or BGB combos (AID 1671449; in the data active means inhibition above about 80%;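 further: cells exposed for 96 hours; 0% = vehicle DMSO and 100% = killing by high DMSO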). Conditions: LFS_MB_P medulloblastoma cells.
Assay [18] can be described thus: growth inhibition, single agent and combos, cell-based, chromothripsis tumors, cisplatin or BGB combos (AID 1671450; in the data active means inhibition above about 80%;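 further: cells exposed to compound for four days; 0% = vehicle DMSO and 100% = cell killing by high DMSO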). Conditions: HDN33 neuroblastoma cells, stronger effect = higher value.
Assay [19] in a line: growth inhibition, single agents and combos, ICB984, cell-based, cisplatin or BGB combos, synergistic combos for chromothripsis tumors (AID 1671451).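 Further: cells exposed for 96 hours before readout; 0% = vehicle DMSO and 100% = killing by high DMSO.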 Particulars: ICB984 medulloblastoma cells, drug combinations, stronger effect = higher value.
Assay [20] can be described thus: growth inhibition, single agents and combos, HTB85, cell-based, BGB or cisplatin IC20 combos, synergistic combos for chromothripsis tumors (AID 1671453; in the data active means inhibition above about 80%;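 further: cells exposed for 96 hours before readout; 0% = vehicle DMSO and 100% = high DMSO killing control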). Particulars: HTB85 osteosarcoma cells, drug combinations, stronger effect = higher value.

In the case of `C=C1C[C@@H]2[C@H](CC[C@]3(C)C(=O)CC[C@@H]23)[C@@]2(C)C=CC(=O)C=C12`, the values for the fluorescence ratio in [1] and in [4] were 1.07 (inactive) and 1.05 (inactive), respectively. The inhibition in assay [2] was 2.77% (inactive); in assay [3], 2.98% (inactive). For the same compound, the outcome in [5], in [6], in [7], in assay [8] and in assay [9] was inactive. Moreover, the results for the log fold change Tl+ flux in assay [10], in [11] and in assay [12] were 0.059 (inactive), 0.013 (inactive) and 0.0226 (inactive), respectively.
As to `CN1CCN(C(=O)O[C@H]2c3nccnc3C(=O)N2c2ccc(Cl)cn2)CC1`, the fluorescence ratio was 1 (inactive) in [1] and 1.03 (inactive) in assay [4]. Besides, the inhibition in [2] is -4.09% (inactive); in assay [3], -4.29% (inactive). Moreover, the result in assay [6], in assay [7], in assay [13] and in assay [8] was inactive. Further, the log fold change Tl+ flux in assay [10] was -0.0113 (inactive); in assay [11], -0.00667 (inactive); in [12], 0.00608 (inactive).
For the compound `CC(C)c1cccc(C(C)C)c1O`, the fluorescence ratio in assay [1] was 0.96 (inactive); in assay [4], 0.87 (inactive). The figures for the inhibition in assay [2] and in [3] were -1.36% (inactive) and 4.1% (inactive), respectively. In addition, the result in [5], in assay [7], in assay [13], in [8], in assay [9] and in assay [14] was inactive. The figures for the log fold change Tl+ flux in assay [10], in assay [11] and in [12] were -0.0717 (inactive), -0.00471 (inactive) and -0.0411 (inactive), respectively.
On to `O=C(O)C(Cl)Cl`, for which the fluorescence ratio in assay [1] is 0.97 (inactive); in [4], 0.96 (inactive). The inhibition in [2] is -0.4% (inactive); in assay [3], 0.67% (inactive). In addition, the z-score in [15] is 0.208 (inactive). The remaining activity in [16] was 99.4% (inactive). Moreover, the values for the log fold change Tl+ flux in [10], in assay [11] and in [12] were -0.0051 (inactive), -0.0155 (inactive) and -0.0167 (inactive), respectively.
Take `O=P1(NCCCl)OCCCN1CCCl` (configuration not stated): the compound was classed as inactive in assay [5], in [6], in assay [7], in assay [8], in assay [9] and in assay [14]. Besides, the inhibition in assay [17] (at 0.5 µM, stronger effect = higher value) was -12.1% (inactive) and -23.4% (inactive); in assay [17] (measured here: combination with BGB IC20, at 0.005 µM), -22%; in assay [17] (measured here: combination with BGB IC40, at 0.005 µM), -15% and -23.6%; in assay [17] (measured here: combination with BGB IC40, at 0.05 µM), -22.5% and -36.7%; in [17] (measured here: combination with cisplatin, at 0.5 µM, stronger effect = higher value), -34.3% and -30.8%; in assay [17] (measured here: combination with cisplatin, at 5 µM, stronger effect = higher value), -44% and -49.9%. Further, the inhibition in assay [18] (BGB combo, at 5 µM) is -18.3% and -55.5%; in assay [18] (at 0.5 µM), 2.74% (inactive) and -43.1% (inactive); in [18] (cisplatin combo, at 5 µM), -14.3% and -32.8%; in assay [18] (measured here: with BGB IC20 combination, at 0.5 µM), 36.5% and -51.2%; in assay [18] (measured here: with cisplatin IC20 combination, at 0.5 µM) it was -4.58% and -35.3%; in assay [18] (single agent, at 5 µM), -24.7% and -29.3%. The inhibition in [19] (BGB IC20 combo, at 0.005 µM) is -4.87% and -19.5%; in assay [19] (BGB IC40 combo, at 0.005 µM) it was -32.7% and -24.5%; in assay [19] (BGB IC40 combo, at 0.05 µM), -25.4% and -42.1%; in assay [19] (at 0.5 µM), -22% (inactive) and -43% (inactive); in assay [19] (cisplatin combo, at 0.05 µM), -25.4% and -47.2%; in [19] (cisplatin combo, at 0.5 µM) it was -28.2% and -28.3%. Moreover, the inhibition in assay [19] (cisplatin combo, at 5 µM) was -18% and -28.2%; in [19] (measured here: 5 uM single agent, at 5 µM), -4.46% and 4.1%; in [20] (at 0.5 µM) it was -11.8% (inactive) and -20.1% (inactive); in assay [20] (measured here: with BGB IC20, at 0.5 µM), -26.1% and -41.8%; in [20] (measured here: with BGB IC20, at 5 µM) it was -16.8% and -29.8%; in assay [20] (measured here: with cisplatin IC20, at 0.5 µM), 9.75% and -12.8%. The inhibition was 1.05% and -46.6% in assay [20] (measured here: with cisplatin IC20, at 5 µM); -10.4% and -9.47% in assay [20] (single agent, at 5 µM).
Take `c1ccc2c(c1)OCC(C1=NCCN1)O2` (configuration not stated): the remaining activity in assay [16] is 99.1% (inactive).
Consider `COc1cccc([C@@]2(O)CCCC[C@@H]2CN(C)C)c1`, for which the z-score in assay [15] is 0.404 (inactive). For the same compound, the log fold change Tl+ flux in [10] is -0.0211 (inactive); in assay [11], -0.0244 (inactive); in [12], -0.00931 (inactive).
As for `C[N+]1(CCC(C(N)=O)(c2ccccc2)c2ccccc2)CCCCC1`, the fluorescence ratio is 1.01 (inactive) in [1] and 0.95 (inactive) in assay [4]. Besides, the figures for the inhibition in assay [2] and in assay [3] were -1.98% (inactive) and -0.1% (inactive), respectively. Moreover, the z-score in [15] is -0.188 (inactive). Besides, the log fold change Tl+ flux in assay [10] was -0.0163 (inactive); in [11], -0.00383 (inactive); in assay [12] it was -0.0252 (inactive).
Regarding `c1ccc2c(c1)Nc1ccccc1S2`, the fluorescence ratio was 0.96 (inactive) in assay [1] and 0.95 (inactive) in assay [4]. The inhibition in assay [2] was 1.53% (inactive); in [3], 5.12% (inactive). For the same compound, the z-score in assay [15] is 0.0903 (inactive). Besides, the log fold change Tl+ flux was 0.0323 (inactive) in assay [10], -0.0296 (inactive) in assay [11] and -0.0162 (inactive) in assay [12].
`NN=C(N)N`: in assay [16], the remaining activity is 98% (inactive). The compound was called inactive in assay [5], in assay [9] and in assay [14].
`Oc1cc(Cl)ccc1Oc1ccc(Cl)cc1Cl`: the fluorescence ratio in [1] is 1.01 (inactive); in assay [4], 0.91 (inactive). The figures for the inhibition in [2] and in [3] were 2.27% (inactive) and -0.48% (inactive), respectively. Besides, the log fold change Tl+ flux in [10] was -0.302 (active); in [11], -0.429 (active); in assay [12] it was 0.0409 (inactive).
For the compound `CCOC(=O)c1cncn1C(C)c1ccccc1` (configuration not stated), the log fold change Tl+ flux in [10] was 0.00176 (inactive); in [11], 0.0301 (inactive); in [12], -0.000383 (inactive).
